DT40 TDP1 no CPT – qHTS for Inhibitors of human tyrosyl-DNA phosphodiesterase 1 (TDP1): qHTS in cells in absence of CPT. DT40 Tdp1-/- hTDP1 cells, no CPT, ATP luminescence, 48 h. Potency, µM (highest dose often 46.2 µM), for inactives: top-dose activity change, negative = growth inhibition, actives largely listed as inhibitors. 420,000 compounds, 15% hits; further: potency means the concentration at half of the fitted maximal effect; on the % scale 0 is the no-effect control and ±100 the full control effect; nearly all actives have a fitted effect of over 55% in size
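A cellular qHTS used chicken DT40 cells lacking endogenous Tdp1 but carrying stably transfected human TDP1. Compounds were applied without camptothecin, and cell growth kinetics were judged by ATP-dependent luminescence after ≥48 hr.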
TGFb inhibitor – blocks TGF-b signaling | Potency, µM (doses to about 46.1 µM), for inactives: at the highest dose activity, negative = inhibition, most hits filed as inhibitors | HepG2 CAGA-GFP TGF-b/SMAD3 reporter, GFP fluorescence, 18 h; TGF-beta stimulated, 500 pg/mL final | 410,000 compounds, 1.2% hits | AID 588855; further: potency means the concentration at half of the fitted maximal effect; on the % scale 0 is the no-effect control and ±100 the full control effect; nearly all actives have a fitted effect of over 65% in size
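Read-out: total well GFP (ex488/em500-530) summed from mean per-cell fluorescence. Cells: HEPG2 CAGA-GFP, 1% FBS DMEM, 18 h at 37 degrees C with 500 pg/mL final TGF-beta. Unstimulated wells served as the full-inhibition control; stimulated DMSO wells = 0%.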
TDP1 cell CPT – DT40-hTDP1 cell growth loss with CPT; 420,000 compounds, 12% hits; chicken DT40 Tdp1-/-;hTDP1 cells + 20 nM CPT, ATP luminescence, 48 h; Potency, µM (top dose mostly 46.2 µM), for inactives: top-dose activity change, negative = growth inhibition, hits mostly inhibitors; AID 686979; further: potency means the concentration at half of the fitted maximal effect; on the % scale 0 is the no-effect control and ±100 the full control effect; nearly all actives have a fitted effect of over 55% in size
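Chicken DT40 Tdp1-/- cells stably complemented with human TDP1 were seeded at 400 cells/well in medium containing 20 nM camptothecin, exposed to pin-transferred compounds, and grown at 37 °C for at least 48 hr. Viability was read as ATP luminescence.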
IL-1B inflam inh – inflammasome signaling inhibition, IL-1 beta readout; THP-1 LPS/ATP IL-1B secretion, AlphaLISA, 16 h; hits give low values; activity change, % at 57.5 µM; 360,000 compounds, 4.7% hits; AID 743279; in the data active means activity change below about -50%; inconclusive means mostly about -30% to -49%; further: on the % scale 0 is the no-effect control and ±100 the full control effect
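THP-1 cells pretreated 1 hr with compounds (up to 57.5 uM final), then stimulated with LPS (250 ng/mL final) plus ATP (1.25 mM final); secreted IL-1B measured by AlphaLISA after 16 hr, decreased signal indicating inhibition.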
TDP1 block – inhibitors of human tyrosyl-DNA phosphodiesterase TDP1 | Q9NUW8 | recombinant TDP1, AlphaScreen DNA substrate cleavage | Potency, µM (highest dose often 130 µM), inactives show at the highest dose activity change, negative = inhibition, hits mostly inhibitors | 350,000 compounds, 0.28% hits | AID 485290; further: potency means the concentration at half of the fitted maximal effect; on the % scale 0 is the no-effect control and ±100 the full control effect; nearly all actives have a fitted effect of over 40% in size
Target sequence (Q9NUW8 whole entry, looked up): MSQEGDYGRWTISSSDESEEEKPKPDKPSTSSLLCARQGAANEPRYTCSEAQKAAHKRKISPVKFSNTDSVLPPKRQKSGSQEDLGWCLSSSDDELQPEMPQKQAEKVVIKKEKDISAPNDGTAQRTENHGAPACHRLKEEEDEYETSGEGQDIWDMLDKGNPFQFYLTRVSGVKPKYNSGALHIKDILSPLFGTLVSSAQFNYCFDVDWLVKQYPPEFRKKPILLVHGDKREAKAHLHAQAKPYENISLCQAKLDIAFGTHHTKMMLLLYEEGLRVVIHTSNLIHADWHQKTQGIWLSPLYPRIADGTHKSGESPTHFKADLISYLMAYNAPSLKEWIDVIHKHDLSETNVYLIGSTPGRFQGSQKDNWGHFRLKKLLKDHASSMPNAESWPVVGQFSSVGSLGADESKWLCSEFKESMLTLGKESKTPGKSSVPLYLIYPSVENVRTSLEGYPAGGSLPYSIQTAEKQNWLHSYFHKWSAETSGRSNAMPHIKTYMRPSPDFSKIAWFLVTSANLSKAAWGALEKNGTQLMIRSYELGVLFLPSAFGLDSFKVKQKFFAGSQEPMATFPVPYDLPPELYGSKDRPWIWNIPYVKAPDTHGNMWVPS
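Recombinant human Tdp1 (E. coli-expressed, 1 nM final) preincubated with compounds 15 min at room temperature, then 5'-biotin/3'-phosphotyrosine-FITC DNA substrate (15 nM final) added for 5 min. AlphaScreen beads (10 ug/ml final) added 10 min; cleavage lowers signal.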
HepG2 tox – HepG2 cytotoxicity, counter-screen for TGF-b inhibitors. HepG2 CAGA-GFP viability, ATP luminescence, 18 h. Potency, µM (top dose mostly 46.1 µM), for the others: at the highest dose activity change, negative = cytotoxicity, hits mostly cytotoxic. 410,000 compounds, 0.76% hits. AID 588856; further: potency means the concentration at half of the fitted maximal effect
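HepG2 CAGA-GFP cells (1000/well, DMEM with 1% FBS) received compound, then TGF-beta at 500 pg/mL final, and were incubated 18 hours at 37 degrees C. Viability was read by CellTiter-Glo luminescence. Media-only wells were set as complete cell-killing and DMSO as no toxicity.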
* hit, by the source's call; [ ] = dose if it differs, or a comment. In the library only some 18% were active in any assay of this set; here they are far more common. Unless noted, the call rests on the fitted dose curve; in most records, active means well fitted curve in the direction sought with a large enough effect; inconclusive means small, poorly fitted or top-dose-only effect, or another doubt; inactive means no such curve, though single readings can be large; an effect the other way counts as inactive or inconclusive.

What do the screens show for `CCc1nn2c(=O)cc(COC(=O)CNC(=O)COc3ccc(C)cc3)nc2s1`?
DT40 TDP1 no CPT: -10%; TGFb inhibitor: inconclusive; TDP1 cell CPT: -8%; TDP1 block: 6%; HepG2 tox: 5%

Results for COc1cc(NC(=O)c2ccc(=O)[nH]n2)cc(OC)c1OC ?
DT40 TDP1 no CPT: -2%; TGFb inhibitor: 5%; TDP1 cell CPT: 17%; IL-1B inflam inh: 13; HepG2 tox: -20%

How did CCOc1ccc(NC(=O)c2sc3nc4n(c(=O)c3c2C)CCCC4)cc1 do in these assays?
DT40 TDP1 no CPT: 13µM*; TGFb inhibitor: -8%; TDP1 cell CPT: 21µM*; TDP1 block: 12%; HepG2 tox: -2%

How did Cn1c(N/N=C2\CCCc3ccccc32)nc2c1c(=O)n(Cc1ccccc1)c(=O)n2C do in these assays?
DT40 TDP1 no CPT: inconclusive; TGFb inhibitor: 0%; TDP1 cell CPT: 23µM*; IL-1B inflam inh: 23; TDP1 block: 4%; HepG2 tox: -3%

What do the screens show for `COCCn1c(SCC(=O)c2ccc3c(c2)OCCO3)nnc1-c1ccoc1C`?
DT40 TDP1 no CPT: 10µM*; TGFb inhibitor: -13%; TDP1 cell CPT: 15µM*; IL-1B inflam inh: 21; TDP1 block: 7%; HepG2 tox: 1%

What do the screens show for `CCc1ccc(OC2(C)CCN(Cc3ccc(SC)cc3)C2)cc1` (stereo not drawn)?
DT40 TDP1 no CPT: inconclusive; TGFb inhibitor: -19%; TDP1 cell CPT: inconclusive; IL-1B inflam inh: -7; HepG2 tox: -32%

How did Cc1ccc(C(=O)CC2(O)C(=O)N(Cc3ccccc3Cl)c3ccccc32)o1 (stereo not drawn) do in these assays?
DT40 TDP1 no CPT: 10µM*; TGFb inhibitor: 3%; TDP1 cell CPT: inconclusive; IL-1B inflam inh: 2; TDP1 block: 3%; HepG2 tox: 1%

Results for O=c1cc(NCCCO)c2ccccc2o1 ?
DT40 TDP1 no CPT: 6%; TGFb inhibitor: 0%; TDP1 cell CPT: 1%; IL-1B inflam inh: 5; TDP1 block: 4%; HepG2 tox: 5%

Results for O=C1CCSC2(C(=O)N(Cc3ccc(F)cc3)c3ccccc32)N1c1ccc(F)c(F)c1 (stereo not drawn) ?
DT40 TDP1 no CPT: 10µM*; TGFb inhibitor: inconclusive; TDP1 cell CPT: 7.3µM*; TDP1 block: 5%; HepG2 tox: -79%

Results for O=C(c1cc(COc2ccc(F)cc2Cl)on1)N1C[C@H]2CC[C@H]1C2 ?
DT40 TDP1 no CPT: inconclusive; TGFb inhibitor: 1%; TDP1 cell CPT: inconclusive; IL-1B inflam inh: inactive; TDP1 block: 0%; HepG2 tox: 0%

How did CC(C)(C)c1ccc(OCCn2nc(C(=O)O)c3ccccc3c2=O)cc1 do in these assays?
DT40 TDP1 no CPT: 21µM*; TGFb inhibitor: 2%; TDP1 cell CPT: 16µM*; IL-1B inflam inh: 5; HepG2 tox: -10%

How did Cc1ccc(S(=O)(=O)N(C)c2ccc(C(=O)NCCc3ccccc3)cc2)cc1 do in these assays?
DT40 TDP1 no CPT: inconclusive; TGFb inhibitor: inconclusive; TDP1 cell CPT: inconclusive; IL-1B inflam inh: -1; TDP1 block: 1%; HepG2 tox: -13%

Results for S=C1NC(c2ccccc2)N2C(=S)NC(c3ccccc3)N12 (stereo not drawn) ?
DT40 TDP1 no CPT: -20%; TGFb inhibitor: inconclusive; TDP1 cell CPT: 2%; IL-1B inflam inh: -7; TDP1 block: 12%; HepG2 tox: 7%

What do the screens show for `CCOc1ccc(-c2cc(C(=O)NCCCN3CCN(CC)CC3)c3ccccc3n2)cc1`?
DT40 TDP1 no CPT: inconclusive; TGFb inhibitor: 29%; TDP1 cell CPT: inconclusive; IL-1B inflam inh: -71*; TDP1 block: -2%; HepG2 tox: 20µM*

Results for COCc1c(Br)c(C)nc2sc3c(=O)[nH]nnc3c12 ?
DT40 TDP1 no CPT: -6%; TGFb inhibitor: -4%; TDP1 cell CPT: 10%; IL-1B inflam inh: 28; HepG2 tox: -3%

What do the screens show for `CCOC(=O)c1c(C)[nH]c(C(=O)OC(C)C(=O)Nc2ccc(C)cc2)c1C` (stereo not drawn)?
DT40 TDP1 no CPT: -23%; TGFb inhibitor: -9%; TDP1 cell CPT: -27%; IL-1B inflam inh: -5; HepG2 tox: -31%

What do the screens show for `Cc1ccc(CNc2ncnc3c2c(-c2ccccc2)cn3-c2cccc(Cl)c2)cc1`?
DT40 TDP1 no CPT: 18µM*; TGFb inhibitor: -4%; TDP1 cell CPT: inconclusive; TDP1 block: 5%; HepG2 tox: -14%

Results for O=[N+]([O-])c1ccc(N2CCN(Cc3ccccc3)CC2)c(S(=O)(=O)N2CCOCC2)c1 ?
DT40 TDP1 no CPT: inconclusive; TGFb inhibitor: -19%; TDP1 cell CPT: -12%; IL-1B inflam inh: -3; TDP1 block: 7%; HepG2 tox: 0%

Results for O=C1COc2cc(S(=O)(=O)NCc3ccco3)c(Cl)cc2N1 ?
DT40 TDP1 no CPT: inconclusive; TDP1 cell CPT: 18µM*; TDP1 block: 56µM*; HepG2 tox: -20%

How did CCOc1ccccc1CNC(=O)C1CCCN(c2ncnc3onc(-c4ccc(F)cc4)c23)C1 (stereo not drawn) do in these assays?
DT40 TDP1 no CPT: 21µM*; TGFb inhibitor: 15%; TDP1 cell CPT: inconclusive; TDP1 block: -3%; HepG2 tox: 12%

What do the screens show for `CN(C)/C=C(\C(=O)c1ccccc1)c1nnnn1-c1ccccc1`?
DT40 TDP1 no CPT: -16%; TGFb inhibitor: 21%; TDP1 cell CPT: 10%; IL-1B inflam inh: -6; TDP1 block: 3%; HepG2 tox: -2%

What do the screens show for `COc1ccccc1-c1nnc(NC(=O)c2ccc(S(=O)(=O)N(C)CC3CCCO3)cc2)o1` (stereo not drawn)?
DT40 TDP1 no CPT: inconclusive; TGFb inhibitor: -27%; TDP1 cell CPT: inconclusive; IL-1B inflam inh: 16; TDP1 block: 7%; HepG2 tox: -34%

What do the screens show for `CC1=NN(C(=O)CSCc2ccccc2)C(O)(c2ccccc2)C1` (stereo not drawn)?
DT40 TDP1 no CPT: -1%; TGFb inhibitor: -21%; TDP1 cell CPT: -25%; IL-1B inflam inh: 9; TDP1 block: 8%; HepG2 tox: -37%

Results for O=C(Nc1ccc(N2CCCC2)cc1)C(c1ccccc1)c1ccccc1 ?
DT40 TDP1 no CPT: inconclusive; TGFb inhibitor: -2%; TDP1 cell CPT: inconclusive; IL-1B inflam inh: -17; TDP1 block: 5%; HepG2 tox: -1%

How did Cc1ccc(OCc2cc(C(=O)N(C)C3CCCc4ccccc43)no2)cc1C (stereo not drawn) do in these assays?
DT40 TDP1 no CPT: -71%; TGFb inhibitor: inconclusive; TDP1 cell CPT: inconclusive; IL-1B inflam inh: -3; HepG2 tox: -40%

Results for CN(C(=O)COC(=O)c1cccc(S(=O)(=O)N2CCCCC2)c1)C1CCS(=O)(=O)C1 (stereo not drawn) ?
DT40 TDP1 no CPT: -21%; TGFb inhibitor: 8%; TDP1 cell CPT: 1%; IL-1B inflam inh: 2; HepG2 tox: -8%

Bioassay records: PubChem, National Center for Advancing Translational Sciences (NCATS)
